hcDAF-12 act: activates DAF-12 receptor from parasite H. contortus; 370,000 tested, 1.4% active; HEK293 hcDAF-12 lit1-tk-luc reporter, luminescence; 0% DMSO, 100% Δ7-dafachronic acid; activation, % at 6.8 µM;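 active = activation above the mean of all tested compounds plus 3 SD, cut at about 5.5% in these data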
hgDAF12 agonist: activates the H. glycines DAF-12 receptor ligand-binding domain; HEK293 GAL4-hgDAF12 UAS-luciferase reporter, agonist luminescence; normalized to butyrate control; activation, % at 6.8 µM; 370,000 tested, 1.8% active; AID 687014;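 active = activation above a cutoff set at the mean of all screened compounds plus 3 SD, cut at about 10% in these data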
ssDAF12 agonist: activators of S. stercoralis DAF-12 nuclear receptor; HEK293 ssDAF-12/GRIP1 lit1-tk-luc reporter, luminescence; % of 3 µM dafachronic acid response; 370,000 tested, 1% active; AID 652126; activation, % at 6.8 µM;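 active = activation above the mean over all tested compounds plus 3 SD, cut at about 0.9% in these data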
DAX1 inh-1: inhibitors of human orphan nuclear receptor DAX1 (NR0B1) | P51843 | HEK293 Gal4-DAX1 luciferase reporter, luminescence | inhibition, % at 6.75 µM | 340,000 tested, 0.99% active | AID 504766;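 active = inhibition above the mean over all tested compounds plus 3 SD, cut at about 4.2% in these data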;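 also: inhibition shows as a rise in luminescence from relieved DAX1 repression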
Rev-erbA mod: modulators of human Rev-erb alpha DNA binding; activity, % at 10 µM; P20393; Rev-erbα–FITC-DNA binding, fluorescence polarization, 90 min; 370,000 tested, 0.79% active;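 active = activity above about 14%, limit read from the data; passing the limit was not always enough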
Target sequence (P20393 whole entry, looked up): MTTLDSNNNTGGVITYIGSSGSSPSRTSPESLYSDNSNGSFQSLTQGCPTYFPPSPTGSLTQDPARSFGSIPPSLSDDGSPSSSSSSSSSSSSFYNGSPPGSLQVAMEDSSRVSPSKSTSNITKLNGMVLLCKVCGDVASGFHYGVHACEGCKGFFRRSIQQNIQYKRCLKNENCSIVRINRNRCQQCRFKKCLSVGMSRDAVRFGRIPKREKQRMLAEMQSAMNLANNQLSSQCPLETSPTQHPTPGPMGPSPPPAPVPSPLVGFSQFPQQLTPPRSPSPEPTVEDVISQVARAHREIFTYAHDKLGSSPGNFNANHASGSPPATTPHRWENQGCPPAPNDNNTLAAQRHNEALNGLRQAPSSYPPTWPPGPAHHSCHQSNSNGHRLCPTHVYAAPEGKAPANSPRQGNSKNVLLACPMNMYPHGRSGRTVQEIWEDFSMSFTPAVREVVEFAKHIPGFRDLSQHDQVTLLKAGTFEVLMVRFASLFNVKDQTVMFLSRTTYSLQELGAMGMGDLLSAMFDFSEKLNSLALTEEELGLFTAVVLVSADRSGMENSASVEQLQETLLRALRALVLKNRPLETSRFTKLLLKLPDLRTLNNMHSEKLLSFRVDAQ
DAX1 inh-2: inhibitors of DAX1 repression of SF-1 activated StAR promoter; 370,000 tested, 1.1% active; inhibition, % at 6.8 µM; AID 652010; HEK293T StAR-luciferase reporter, SF-1/DAX-1 repression relief;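 active = inhibition above the mean over all tested compounds plus 3 SD, cut at about 3.6% in these data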;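 also: higher inhibition means more luminescence from relief of DAX-1 repression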
Numbers stand for hits. This is a sample that favours compounds with a hit; in the whole collection about 4.8% have one here.

How did S=C(NCc1ccncc1)Nc1ccc(Br)cc1Cl do in these assays?
hcDAF-12 act: inactive; hgDAF12 agonist: inactive; ssDAF12 agonist: inactive; DAX1 inh-1: inactive; Rev-erbA mod: inactive; DAX1 inh-2: inactive

Results for COc1cc(C)ccc1OCC(=O)NC1CCCCCC1 ?
hcDAF-12 act: inactive; hgDAF12 agonist: inactive; ssDAF12 agonist: inactive; DAX1 inh-1: inactive; Rev-erbA mod: inactive; DAX1 inh-2: 4.3

How did CN(Cc1cccc(Cl)c1Cl)C(=O)CCNC(=O)c1ccco1 do in these assays?
hcDAF-12 act: inactive; hgDAF12 agonist: inactive; ssDAF12 agonist: inactive; DAX1 inh-1: inactive; Rev-erbA mod: inactive; DAX1 inh-2: 4.1

Results for O=C(NC1CCCCN(Cc2cccc(Cl)c2)C1=O)c1ccccc1 (stereo not given) ?
hcDAF-12 act: inactive; hgDAF12 agonist: inactive; ssDAF12 agonist: inactive; Rev-erbA mod: inactive; DAX1 inh-2: inactive

Results for COC(=O)[C@]12C[C@H](CC(=O)N3CCN(C(=O)c4ccco4)CC3)C(=O)N(CCC3=CCCCC3)C1=C[C@H](C(C)(C)C)O[C@@H]2C ?
hcDAF-12 act: inactive; hgDAF12 agonist: inactive; ssDAF12 agonist: inactive; Rev-erbA mod: inactive; DAX1 inh-2: inactive

Results for CNC(=S)N/N=C/c1ccc(N(C)C)cc1 ?
hcDAF-12 act: inactive; hgDAF12 agonist: 11; ssDAF12 agonist: inactive; DAX1 inh-1: inactive; Rev-erbA mod: inactive; DAX1 inh-2: inactive

Results for Cc1cccc(NC(=O)CN2CCN(C(=O)c3cc(C4CC4)nn3-c3ccccc3)CC2)c1C ?
hcDAF-12 act: inactive; hgDAF12 agonist: inactive; ssDAF12 agonist: inactive; DAX1 inh-1: inactive; Rev-erbA mod: inactive; DAX1 inh-2: inactive

How did CCCC(=O)N(Cc1cc(=O)[nH]c2ccccc12)c1ccc(C)cc1 do in these assays?
hcDAF-12 act: inactive; hgDAF12 agonist: inactive; ssDAF12 agonist: inactive; DAX1 inh-1: inactive; Rev-erbA mod: inactive; DAX1 inh-2: inactive

What do the screens show for `Cn1c(O)c(C2=c3ccccc3=NC2=O)[nH]c1=S`?
hcDAF-12 act: inactive; hgDAF12 agonist: inactive; ssDAF12 agonist: 1.2; DAX1 inh-1: inactive; Rev-erbA mod: inactive; DAX1 inh-2: inactive

How did O=c1cc(-c2ccccc2)oc2ccc(Cl)cc12 do in these assays?
hcDAF-12 act: inactive; hgDAF12 agonist: inactive; ssDAF12 agonist: inactive; DAX1 inh-1: inactive; Rev-erbA mod: inactive; DAX1 inh-2: 3.9

What do the screens show for `COc1ccc2c(c1)CCCN2C(=O)C1CCCN(S(=O)(=O)c2cccs2)C1` (stereo not given)?
hcDAF-12 act: inactive; hgDAF12 agonist: inactive; ssDAF12 agonist: inactive; Rev-erbA mod: inactive; DAX1 inh-2: inactive

What do the screens show for `Cc1sc2ncnc(NC(C)C(=O)O)c2c1C` (stereo not given)?
hcDAF-12 act: inactive; hgDAF12 agonist: inactive; ssDAF12 agonist: inactive; DAX1 inh-1: 5.3; Rev-erbA mod: inactive; DAX1 inh-2: inactive

How did Cc1cccc(C2=CC(=O)CC(C)(C)C2=O)c1 do in these assays?
hcDAF-12 act: inactive; hgDAF12 agonist: inactive; ssDAF12 agonist: inactive; Rev-erbA mod: inactive; DAX1 inh-2: inactive

What do the screens show for `O=C1c2ccccc2/C(=C\c2ccc(O[C@@H]3CCCCO3)cc2)N1c1ccccc1`?
hcDAF-12 act: inactive; hgDAF12 agonist: 11; ssDAF12 agonist: inactive; Rev-erbA mod: inactive; DAX1 inh-2: inactive

How did CCOc1ccc(NC(=O)c2cc3ccccc3cc2O)cc1 do in these assays?
hcDAF-12 act: inactive; hgDAF12 agonist: inactive; ssDAF12 agonist: 1.2; DAX1 inh-1: inactive; Rev-erbA mod: inactive; DAX1 inh-2: inactive

Results for CCOC(=O)C1(Cc2ccccc2C)CCCN(Cc2cn(C)nc2C)C1 (stereo not given) ?
hcDAF-12 act: inactive; hgDAF12 agonist: inactive; ssDAF12 agonist: inactive; DAX1 inh-1: 6.1; Rev-erbA mod: inactive; DAX1 inh-2: inactive

What do the screens show for `Cc1cc(C(F)(F)F)c(C#N)c(SCC(=O)Nc2nc3ccccc3s2)n1`?
hcDAF-12 act: inactive; hgDAF12 agonist: inactive; ssDAF12 agonist: inactive; DAX1 inh-1: inactive; Rev-erbA mod: inactive; DAX1 inh-2: inactive

How did Cc1c(OCC(=O)N[C@H](C(=O)O)c2ccccc2)ccc2c3c(c(=O)oc12)CCCC3 do in these assays?
hcDAF-12 act: inactive; hgDAF12 agonist: inactive; ssDAF12 agonist: inactive; DAX1 inh-1: 4.3; Rev-erbA mod: inactive; DAX1 inh-2: inactive

How did CSCCC(N=C(NS(=O)(=O)c1ccc(C)cc1)c1ccccc1)C(=O)O (stereo not given) do in these assays?
hcDAF-12 act: inactive; hgDAF12 agonist: inactive; ssDAF12 agonist: inactive; DAX1 inh-1: 4.3; Rev-erbA mod: inactive; DAX1 inh-2: inactive

What do the screens show for `O=C(c1ccco1)N1CCN(C(=O)c2cc(Cl)nc3ccccc23)CC1`?
hcDAF-12 act: inactive; hgDAF12 agonist: inactive; ssDAF12 agonist: 1.2; DAX1 inh-1: inactive; Rev-erbA mod: inactive; DAX1 inh-2: inactive

Results for CCCC(=O)OC12CCCN(C1)/C(=C/c1cccc(N(C)C)c1)C2 (stereo not given) ?
hcDAF-12 act: inactive; hgDAF12 agonist: inactive; ssDAF12 agonist: inactive; Rev-erbA mod: inactive; DAX1 inh-2: inactive

Results for O=C(O)CCN1C(=O)/C(=C/c2ccc(-c3nc4ccccc4s3)o2)SC1=S ?
hcDAF-12 act: inactive; hgDAF12 agonist: inactive; ssDAF12 agonist: inactive; DAX1 inh-1: inactive; Rev-erbA mod: inactive; DAX1 inh-2: inactive

What do the screens show for `CC(C)(C)c1ccc(C(=O)N2CCCC2)s1`?
hcDAF-12 act: inactive; hgDAF12 agonist: inactive; ssDAF12 agonist: inactive; DAX1 inh-1: 5.8; Rev-erbA mod: inactive; DAX1 inh-2: inactive

How did Fc1ccc(CSc2nc3ccccc3[nH]2)cc1 do in these assays?
hcDAF-12 act: inactive; hgDAF12 agonist: 12; ssDAF12 agonist: inactive; DAX1 inh-1: inactive; Rev-erbA mod: inactive; DAX1 inh-2: inactive

What do the screens show for `O=C(C(=O)N1CCC(CNS(=O)(=O)c2ccc(F)c(F)c2)CC1)c1cc2ccccc2o1`?
hcDAF-12 act: inactive; hgDAF12 agonist: inactive; ssDAF12 agonist: inactive; Rev-erbA mod: inactive; DAX1 inh-2: inactive

Results for O=C(Nc1ccccc1)c1nc[nH]c1C(=O)NCCNC(=O)c1[nH]cnc1C(=O)Nc1ccccc1 ?
hcDAF-12 act: inactive; hgDAF12 agonist: inactive; ssDAF12 agonist: inactive; DAX1 inh-1: inactive; Rev-erbA mod: inactive; DAX1 inh-2: inactive

Results for Cc1ccccc1N(C)C(=O)Cn1nnc(-c2ccccc2F)n1 ?
hcDAF-12 act: inactive; hgDAF12 agonist: inactive; ssDAF12 agonist: inactive; Rev-erbA mod: inactive; DAX1 inh-2: inactive

Results for Cc1csc(NC(=O)c2ccc(COc3ccccc3F)o2)n1 ?
hcDAF-12 act: inactive; hgDAF12 agonist: inactive; ssDAF12 agonist: inactive; Rev-erbA mod: inactive; DAX1 inh-2: inactive

How did COc1cc(C2N=C(c3ccccc3)NO2)cc(Br)c1O (stereo not given) do in these assays?
hcDAF-12 act: inactive; hgDAF12 agonist: inactive; ssDAF12 agonist: inactive; DAX1 inh-1: inactive; Rev-erbA mod: inactive; DAX1 inh-2: inactive

Results for O=C(NNc1nc2ccccc2s1)C1CC1 ?
hcDAF-12 act: inactive; hgDAF12 agonist: inactive; ssDAF12 agonist: inactive; DAX1 inh-1: inactive; Rev-erbA mod: inactive; DAX1 inh-2: inactive
